PubChem BioAssay (NCI)
Values joined by “and” are separate entries in the source; they are usually repeats but may differ in a detail not shown here. Identical values can stand only once. Compounds without any hit were thinned out: in the full panel of roughly 83,000, 20% have a hit.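 Cells were grown in 96-well plates and exposed to the test compound at a single concentration for 48 hours; results are reported as percent growth, with values below 10 considered active.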 A number with no mark means an inactive call. Active and inactive are the calls of the source.

These compounds were tested on HL-60(TB) leukemia (assay: NCI-60 one-dose screen, 48 h (100 = growth as untreated, 0 = no growth, -100 = all killed)). Settings: 10 µM unless noted.

Question: With `Cn1cc(-c2cc(N)n3nc(-c4c[nH]c5ccccc45)cc3n2)c2ccccc21` as the compound, how does the growth read?
Answer: The growth was -24.5% (active).

Question: `COc1ccc2nc(Cl)c(-c3cc(-c4ccccc4)nc(N)n3)cc2c1` was tested. Which growth did it give?
Answer: Its growth is -37.5% (active).

Question: How did the growth turn out when `Cc1ccc(-c2cc(C(=O)N=Nc3c(O)[nH]c4ccccc34)c3ccccc3n2)cc1` was run?
Answer: Its growth is 28.2%.

Question: `COc1ccc2nc(NC(=O)c3ccc(N(C)C)cc3)sc2c1` was tested. Which growth did it give?
Answer: The growth was 51.5%.

Question: How did the growth turn out when `O=c1[nH]c2ccccc2cc1CSc1ccc(Nc2nccc(-c3ccc(C(F)(F)F)cc3)n2)cc1` was run?
Answer: Its growth is 69.5%.

Question: How did the growth turn out when `O=C(NNc1ccccc1)n1c(=O)c2ccccc2c(=O)n1-c1ccccc1` was run?
Answer: The growth was 82.7%.

Question: Which growth does the source give for `COc1cc(C=O)ccc1Oc1nc(Nc2ccc(F)cc2)nc(N(C)C)n1` here?
Answer: Its growth is 65.2% and 70.8%.

Question: Which growth does the source give for `CCOC(=O)/C=C/c1cccc2c1C(=O)NC(C)(c1cc3cc(Cl)ccc3oc1=O)N2` (stereo not given) here?
Answer: Its growth is 2.37% (active).

Question: Which growth does the source give for `O=c1c2ccccc2nc(COc2ccccc2)n1/N=C/c1ccc(F)cc1` here?
Answer: The growth was 94.8%.

Question: For `COC1=C[C@@]23CCC(=O)N2CCc2cc4c(cc2[C@H]3[C@H]1OC(=O)C(C)(C)O)OCO4`, which growth is on record?
Answer: Its growth is 87%.

Question: For `CS(=O)(=O)Nc1cccc(-n2cnc3cc(-c4ccc(O)cc4)ccc32)c1`, which growth is on record?
Answer: The growth was 7.73% (active).

Question: How did the growth turn out when `COc1cc(/C=N/NC(=O)c2ccc(OCc3nc4ccc(C)cc4[nH]3)cc2)cc(OC)c1OC` was run?
Answer: Its growth is 33.5%.

Question: For `C[C@@H]1CN(c2ccc3ncc(C#Cc4cncc(C(=O)Nc5ccc(CN6CCN(C)CC6)c(C(F)(F)F)c5)c4)n3n2)C[C@@H](C)O1`, which growth is on record?
Answer: Its growth is -53.6% (active).

Question: With `Brc1ccc(N/N=C/c2c[nH]c3ccccc23)nc1` as the compound, how does the growth read?
Answer: Its growth is 13.2%.

Question: `COc1cc(C2C(C(=O)OCc3ccccc3)=C(C)Nc3nc4ccccc4n32)cc(OC)c1OC` (stereo not given) was tested. Which growth did it give?
Answer: Its growth is 16.1%.

Question: `COC1=C[C@]23CCC(=O)N2CCc2cc4c(cc2[C@@H]3[C@@H]1OC(=O)CCCC(C)C)OCO4` was tested. Which growth did it give?
Answer: The growth was 7.81% (active).

Question: `CC1(c2cc3cc(Cl)ccc3oc2=O)NC(=O)c2c(/C=C/C(=O)OC3CC4CCC3(C)C4(C)C)cccc2N1` (stereo not given) was tested. Which growth did it give?
Answer: Its growth is 29%.

Question: How did the growth turn out when `Cn1cc(-c2nc(N)nnc2-c2c[nH]c3ccc(Br)cc23)c2cccnc21` was run?
Answer: Its growth is 5.1% (active).

Question: `COc1cc(/C=C/C(=O)c2ccc(F)cc2)ccc1Oc1nc(Nc2ccc(F)cc2)nc(N(C)C)n1` was tested. Which growth did it give?
Answer: The growth was 61.3%.

Question: `O=C(NC(=S)N1CCN(c2ncnc3c2cnn3-c2ccccc2)CC1)c1ccc(F)cc1` was tested. Which growth did it give?
Answer: The growth was 64.8%.

Question: With `Oc1ccc(F)c(Nc2nc(SCCN3CCOCC3)nc3c2cnn3CC(Cl)c2ccc(Br)cc2)c1` (stereo not given) as the compound, how does the growth read?
Answer: Its growth is 2.22% (active).

Question: Which growth does the source give for `O=C1CC(c2ccc(I)cc2)OC2C=Cc3ccccc3C12` (stereo not given) here?
Answer: Its growth is 89%.

Question: Which growth does the source give for `Cc1ccc(/C=C/C(=O)c2ccc(NC(=O)CSc3nnc(-c4c[nH]c5ccccc45)n3-c3ccccc3)cc2)c(C)c1` here?
Answer: Its growth is 79.6%.

Question: `COc1ccc(/C(CSc2nnc(-c3c[nH]c4ccccc34)n2-c2ccccc2)=N/O)cc1` was tested. Which growth did it give?
Answer: The growth was 3.87% (active).

Question: Which growth does the source give for `Cc1ccc2c(c1)nc(-c1ccccc1)n2CC(=O)N=Nc1c(O)[nH]c2ccc(Br)cc12` here?
Answer: The growth was 7.86% (active).

Question: Which growth does the source give for `C#CCN(C)CCCOc1ccc(N(CC)C(=O)c2cc(C(C)C)c(O)cc2O)cc1Cl` here?
Answer: The growth was -63.8% (active).

Question: With `O=C(N/N=C/c1ccc(Cl)cc1)c1ccc(OCc2nc3ccc(Cl)cc3[nH]2)cc1` as the compound, how does the growth read?
Answer: The growth was 81.7%.

Question: For `C=C1CC[C@@H]2[C@]3(C)COC(c4cn(-c5ccccc5)nc4-c4cccc([N+](=O)[O-])c4)O[C@@H]3CC[C@@]2(C)[C@@H]1C/C=C1/C(=O)OC[C@H]1O` (stereo not given in full), which growth is on record?
Answer: Its growth is 12.6%.

Question: `O=C(c1ccc(Cl)cc1)C1[C@H](c2ccccc2Cl)[C@@H](c2ccccc2)NC12C(=O)Nc1ccccc12` (stereo not given in full) was tested. Which growth did it give?
Answer: Its growth is -35.1% (active).

Question: `COc1c2c(c(Br)c3c1C(CCc1ccccc1)N(C)CC3)OCO2` (stereo not given) was tested. Which growth did it give?
Answer: The growth was 14.1%.

Question: `CCOC(=O)/C(F)=C/C1CC1C1CCN(C(=O)OC(C)(C)C)CC1` (stereo not given) was tested. Which growth did it give?
Answer: Its growth is 102%.

Question: With `CCCCNc1ccc2c3c(cccc13)C(=O)N(c1cccc(-c3nn(-c4ccccc4)cc3-c3nc4ccccc4s3)c1)C2=O` as the compound, how does the growth read?
Answer: The growth was 106%.

Question: How did the growth turn out when `O=c1oc2ccc(Br)cc2cc1C1=CSc2nc3sc4c(c3c(=O)n2N=C1)CCCC4` was run?
Answer: The growth was 45.4%.

Question: How did the growth turn out when `C/C(=N/O)c1ccc(NC(=O)CSc2nnc(-c3ccc4nc(-c5ccc(Cl)cc5)[nH]c4c3)o2)cc1` was run?
Answer: Its growth is 81.8%.

Question: With `CCCCOc1ccc(Nc2nc3ccccc3nc2Nc2ccc(OCCCC)cc2)cc1` as the compound, how does the growth read?
Answer: Its growth is 79.7%.

Question: Which growth does the source give for `COc1ccc(/C=C/c2nc3ccccc3c(=O)n2CC(=O)Nc2ccc(OC)cc2)cc1` here?
Answer: The growth was 82%.

Question: `O=c1c2ccccc2nc(COc2ccccc2)n1/N=C/c1ccc(N2CCOCC2)cc1` was tested. Which growth did it give?
Answer: Its growth is 100%.

Question: Which growth does the source give for `N/C(=N\c1nc2ccccc2s1)NC(=O)Nc1ccccc1Br` here?
Answer: Its growth is -28.5% (active).

Question: `COc1cc(CNC(=O)C[C@H](C)CCC=C(C)C)ccc1OCc1cn(-c2ccccc2F)nn1` was tested. Which growth did it give?
Answer: Its growth is 91.5%.

Question: Which growth does the source give for `CCCCCCCCCCCCCCCCCCCC(=O)NCCc1c[nH]c2ccc(OC(=O)NOCCOCCOCCOCCOCCOCCOCCOCCOCCOCCOCCOCCOCCOCCOCCOCCOCCOCCOCCOCCOCCOCCOC)cc12` here?
Answer: Its growth is -38.2% (active).
